These results are taken from ChEMBL document CHEMBL2218924, “A broad activity screen in support of a chemogenomic map for kinase signalling research and drug discovery” (Biochem J, 2013).

The target in assay [1] is T1, Serine/threonine-protein kinase TBK1 (Homo sapiens) (UniProt Q9UHD2).
T1 sequence (whole entry): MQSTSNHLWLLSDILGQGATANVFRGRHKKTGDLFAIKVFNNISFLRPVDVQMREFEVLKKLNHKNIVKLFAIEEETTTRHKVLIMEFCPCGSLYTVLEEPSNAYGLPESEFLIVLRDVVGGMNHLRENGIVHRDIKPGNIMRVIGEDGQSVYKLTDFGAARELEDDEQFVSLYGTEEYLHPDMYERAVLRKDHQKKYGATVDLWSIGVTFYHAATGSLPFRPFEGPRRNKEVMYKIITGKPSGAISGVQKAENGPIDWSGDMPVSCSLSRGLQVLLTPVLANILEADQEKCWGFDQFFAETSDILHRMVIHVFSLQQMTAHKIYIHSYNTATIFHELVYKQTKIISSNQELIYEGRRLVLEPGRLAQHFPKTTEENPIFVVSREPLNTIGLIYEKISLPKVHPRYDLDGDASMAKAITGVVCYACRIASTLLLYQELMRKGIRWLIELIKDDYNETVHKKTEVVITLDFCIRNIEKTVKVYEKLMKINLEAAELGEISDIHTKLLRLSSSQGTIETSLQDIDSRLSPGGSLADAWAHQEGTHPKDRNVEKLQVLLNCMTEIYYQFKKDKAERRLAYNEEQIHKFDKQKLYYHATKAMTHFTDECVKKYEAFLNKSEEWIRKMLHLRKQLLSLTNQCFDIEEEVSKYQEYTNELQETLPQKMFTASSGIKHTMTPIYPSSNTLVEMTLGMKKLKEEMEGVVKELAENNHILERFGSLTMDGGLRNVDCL
To be noted: at 10 µM.

Assay [2] concerns the target T2, TGF-beta receptor type-1 (Homo sapiens) (UniProt P36897).
T2 sequence (whole entry): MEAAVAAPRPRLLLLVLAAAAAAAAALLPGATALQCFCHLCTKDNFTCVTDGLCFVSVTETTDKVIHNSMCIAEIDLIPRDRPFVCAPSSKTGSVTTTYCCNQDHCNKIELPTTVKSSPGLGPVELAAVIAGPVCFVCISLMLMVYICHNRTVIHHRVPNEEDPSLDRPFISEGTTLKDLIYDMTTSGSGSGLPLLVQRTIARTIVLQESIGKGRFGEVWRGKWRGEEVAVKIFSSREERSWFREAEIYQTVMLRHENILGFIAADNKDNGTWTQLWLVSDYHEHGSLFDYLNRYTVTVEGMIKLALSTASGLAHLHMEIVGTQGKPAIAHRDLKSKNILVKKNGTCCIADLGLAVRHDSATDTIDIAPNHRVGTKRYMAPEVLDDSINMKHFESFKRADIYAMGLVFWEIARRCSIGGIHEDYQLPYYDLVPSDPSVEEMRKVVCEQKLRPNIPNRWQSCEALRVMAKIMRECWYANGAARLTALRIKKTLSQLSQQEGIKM
To be noted: at 1 µM.

Assay [3] has as its target T2, TGF-beta receptor type-1 (Homo sapiens). To be noted: at 10 µM.
Assay [4] has as its target Insulin-like growth factor 1 receptor (Homo sapiens) (UniProt P08069). The following applies: at 1 µM.
Assay [5] has the same target. The following applies: at 10 µM.
For assay [6], the target named is T3, Inhibitor of nuclear factor kappa-B kinase subunit alpha (Homo sapiens) (UniProt O15111).
T3 sequence (whole entry): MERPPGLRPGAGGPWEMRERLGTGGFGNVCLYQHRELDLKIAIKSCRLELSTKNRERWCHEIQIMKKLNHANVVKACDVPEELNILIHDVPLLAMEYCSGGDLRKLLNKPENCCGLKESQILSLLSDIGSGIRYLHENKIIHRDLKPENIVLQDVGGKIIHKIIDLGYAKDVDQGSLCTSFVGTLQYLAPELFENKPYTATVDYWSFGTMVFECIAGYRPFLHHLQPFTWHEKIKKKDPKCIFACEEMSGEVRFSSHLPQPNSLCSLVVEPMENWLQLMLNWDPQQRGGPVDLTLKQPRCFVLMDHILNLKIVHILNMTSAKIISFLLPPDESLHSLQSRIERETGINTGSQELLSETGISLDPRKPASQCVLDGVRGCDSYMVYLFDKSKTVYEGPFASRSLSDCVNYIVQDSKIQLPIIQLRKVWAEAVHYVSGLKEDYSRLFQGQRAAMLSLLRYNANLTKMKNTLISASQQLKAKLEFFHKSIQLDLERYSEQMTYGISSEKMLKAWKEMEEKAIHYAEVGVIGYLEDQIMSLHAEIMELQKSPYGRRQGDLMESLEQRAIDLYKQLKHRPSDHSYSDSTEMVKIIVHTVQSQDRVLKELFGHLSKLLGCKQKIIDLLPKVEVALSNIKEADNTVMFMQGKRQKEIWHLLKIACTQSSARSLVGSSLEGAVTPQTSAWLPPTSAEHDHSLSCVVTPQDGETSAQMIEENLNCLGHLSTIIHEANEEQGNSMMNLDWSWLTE
To be noted: at 1 µM.

The target in assay [7] is T3, Inhibitor of nuclear factor kappa-B kinase subunit alpha (Homo sapiens). To be noted: at 10 µM.
In assay [8] the target is T4, Inhibitor of nuclear factor kappa-B kinase subunit beta (Homo sapiens) (UniProt O14920).
T4 sequence (whole entry): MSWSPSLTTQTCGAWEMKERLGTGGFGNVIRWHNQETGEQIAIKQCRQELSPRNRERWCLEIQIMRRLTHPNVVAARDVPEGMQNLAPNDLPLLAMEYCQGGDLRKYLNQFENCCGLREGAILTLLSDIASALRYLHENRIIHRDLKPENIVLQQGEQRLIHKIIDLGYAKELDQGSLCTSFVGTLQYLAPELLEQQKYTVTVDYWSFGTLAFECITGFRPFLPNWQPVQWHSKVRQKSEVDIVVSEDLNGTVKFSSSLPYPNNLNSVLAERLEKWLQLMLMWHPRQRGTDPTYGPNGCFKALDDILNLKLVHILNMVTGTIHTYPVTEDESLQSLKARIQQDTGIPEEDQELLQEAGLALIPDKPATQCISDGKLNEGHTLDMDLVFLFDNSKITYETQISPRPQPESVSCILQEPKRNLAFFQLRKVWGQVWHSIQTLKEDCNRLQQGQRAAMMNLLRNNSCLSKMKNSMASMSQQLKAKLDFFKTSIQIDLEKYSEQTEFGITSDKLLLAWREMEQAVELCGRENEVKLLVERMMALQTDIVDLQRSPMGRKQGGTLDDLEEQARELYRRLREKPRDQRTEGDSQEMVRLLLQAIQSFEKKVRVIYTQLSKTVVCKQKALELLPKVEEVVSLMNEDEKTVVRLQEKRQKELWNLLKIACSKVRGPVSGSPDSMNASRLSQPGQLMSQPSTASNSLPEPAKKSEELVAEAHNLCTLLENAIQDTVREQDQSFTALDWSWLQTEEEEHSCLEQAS
To be noted: at 10 µM.

Assay [9] deals with T4, Inhibitor of nuclear factor kappa-B kinase subunit beta (Homo sapiens). The following applies: at 1 µM.
The target of assay [10] is Insulin receptor (Homo sapiens) (UniProt P06213). The following applies: at 1 µM.
Sequence of Insulin receptor (Homo sapiens) (P06213 28-758 limits assumed): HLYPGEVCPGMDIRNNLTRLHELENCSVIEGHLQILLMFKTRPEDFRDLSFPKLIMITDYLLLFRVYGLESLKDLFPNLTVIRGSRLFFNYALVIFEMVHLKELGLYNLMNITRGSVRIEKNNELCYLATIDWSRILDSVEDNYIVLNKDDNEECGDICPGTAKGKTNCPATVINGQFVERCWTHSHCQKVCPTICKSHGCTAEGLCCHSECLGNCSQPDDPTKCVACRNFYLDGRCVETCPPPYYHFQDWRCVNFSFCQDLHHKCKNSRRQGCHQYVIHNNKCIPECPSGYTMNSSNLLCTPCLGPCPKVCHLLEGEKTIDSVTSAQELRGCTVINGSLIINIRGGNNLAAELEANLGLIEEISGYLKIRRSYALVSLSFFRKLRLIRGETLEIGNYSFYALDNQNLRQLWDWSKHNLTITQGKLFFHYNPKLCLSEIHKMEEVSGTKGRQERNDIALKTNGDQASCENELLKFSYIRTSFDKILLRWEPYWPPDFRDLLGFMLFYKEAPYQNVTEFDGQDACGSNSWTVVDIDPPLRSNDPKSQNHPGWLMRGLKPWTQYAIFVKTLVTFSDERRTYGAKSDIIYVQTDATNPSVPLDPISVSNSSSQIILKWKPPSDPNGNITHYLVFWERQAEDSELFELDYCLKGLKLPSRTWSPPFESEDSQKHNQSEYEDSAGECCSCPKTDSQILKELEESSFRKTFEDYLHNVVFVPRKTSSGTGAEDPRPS
Sequence of Insulin receptor (Homo sapiens) (P06213 763-1382 limits assumed): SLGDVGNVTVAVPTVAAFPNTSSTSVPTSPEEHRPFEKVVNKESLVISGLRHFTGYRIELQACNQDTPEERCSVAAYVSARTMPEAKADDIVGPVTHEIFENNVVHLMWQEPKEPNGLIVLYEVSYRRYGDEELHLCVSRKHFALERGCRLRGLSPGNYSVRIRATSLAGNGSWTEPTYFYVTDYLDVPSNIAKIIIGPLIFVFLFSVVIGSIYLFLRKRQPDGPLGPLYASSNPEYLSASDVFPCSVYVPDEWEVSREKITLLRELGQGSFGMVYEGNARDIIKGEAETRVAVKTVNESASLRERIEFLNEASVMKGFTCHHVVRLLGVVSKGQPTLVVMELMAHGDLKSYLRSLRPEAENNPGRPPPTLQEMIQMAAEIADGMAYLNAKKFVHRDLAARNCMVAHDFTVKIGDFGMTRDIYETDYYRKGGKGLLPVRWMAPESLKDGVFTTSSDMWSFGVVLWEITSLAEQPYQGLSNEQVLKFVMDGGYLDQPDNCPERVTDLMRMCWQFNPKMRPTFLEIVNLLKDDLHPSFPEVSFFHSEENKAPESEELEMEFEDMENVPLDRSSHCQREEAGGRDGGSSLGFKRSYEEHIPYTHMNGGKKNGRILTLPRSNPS

Sequence of Insulin-like growth factor 1 receptor (Homo sapiens) (P08069 31-736 limits assumed): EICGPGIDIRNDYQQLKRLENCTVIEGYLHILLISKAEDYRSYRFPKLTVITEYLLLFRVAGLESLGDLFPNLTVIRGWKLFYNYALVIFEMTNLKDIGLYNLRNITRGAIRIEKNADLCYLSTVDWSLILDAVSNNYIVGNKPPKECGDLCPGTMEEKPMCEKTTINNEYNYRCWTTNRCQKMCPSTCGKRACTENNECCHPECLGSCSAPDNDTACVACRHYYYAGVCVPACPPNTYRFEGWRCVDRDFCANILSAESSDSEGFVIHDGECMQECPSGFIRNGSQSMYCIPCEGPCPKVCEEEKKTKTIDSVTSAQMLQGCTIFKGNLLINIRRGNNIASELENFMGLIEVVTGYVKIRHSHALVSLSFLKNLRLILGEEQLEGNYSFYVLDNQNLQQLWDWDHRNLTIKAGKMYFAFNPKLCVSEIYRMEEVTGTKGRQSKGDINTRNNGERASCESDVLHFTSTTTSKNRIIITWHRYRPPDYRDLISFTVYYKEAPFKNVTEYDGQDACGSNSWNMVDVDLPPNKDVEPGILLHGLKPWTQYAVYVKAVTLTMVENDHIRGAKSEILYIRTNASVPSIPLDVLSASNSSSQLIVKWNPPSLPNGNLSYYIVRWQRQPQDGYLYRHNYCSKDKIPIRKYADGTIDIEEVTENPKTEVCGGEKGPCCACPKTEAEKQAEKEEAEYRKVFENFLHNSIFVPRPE
Sequence of Insulin-like growth factor 1 receptor (Homo sapiens) (P08069 741-1367 limits assumed): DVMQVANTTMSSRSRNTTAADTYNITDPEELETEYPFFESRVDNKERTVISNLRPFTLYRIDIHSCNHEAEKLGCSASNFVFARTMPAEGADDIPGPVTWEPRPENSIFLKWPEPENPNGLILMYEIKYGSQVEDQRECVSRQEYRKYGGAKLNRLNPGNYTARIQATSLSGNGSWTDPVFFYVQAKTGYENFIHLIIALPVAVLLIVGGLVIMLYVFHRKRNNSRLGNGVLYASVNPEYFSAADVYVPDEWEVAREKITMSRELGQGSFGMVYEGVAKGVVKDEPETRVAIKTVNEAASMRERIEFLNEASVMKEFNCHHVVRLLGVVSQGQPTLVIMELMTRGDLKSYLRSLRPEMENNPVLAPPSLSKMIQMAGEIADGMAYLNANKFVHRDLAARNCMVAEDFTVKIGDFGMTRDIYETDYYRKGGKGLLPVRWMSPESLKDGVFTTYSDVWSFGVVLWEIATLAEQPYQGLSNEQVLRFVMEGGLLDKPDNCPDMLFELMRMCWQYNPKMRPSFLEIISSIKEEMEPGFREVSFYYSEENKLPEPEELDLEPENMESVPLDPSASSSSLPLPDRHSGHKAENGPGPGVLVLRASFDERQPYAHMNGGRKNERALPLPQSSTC

Broadly, the residual activity is the signal under treatment as a percentage of the control signal. `Nc1cccc(-c2cc3c(Oc4cccc(O)c4)ncnc3[nH]2)c1`: the residual activity is 19% in assay [1]; 101% in assay [2]; 56% in assay [3]; 105% in assay [4]; 85% in assay [5]; 88% in assay [6]. Also, the residual activity is 78% in [7] and 91% in [8].

For `COc1cc2ncnc(N3CCN(C(=O)Nc4ccc(Oc5ccccc5)cc4)CC3)c2cc1OC`, the residual activity in [1] was found to be 53%; in assay [2], 80%; in [3] it was 76%; in assay [6] it was 103%; in [9], 113%; in [8], 115%. In assay [10], the residual activity was 115%.

`O=C1Nc2ccccc2/C1=C1/Nc2ccccc2/C1=N\OCCC(O)CO` (stereo unspecified): the residual activity stood at 1% in assay [1]; 77% in [2]; 64% in assay [3]; 10% in [4]; 10% in assay [5]; 82% in [6]. For the same compound, the residual activity is 46% in assay [7], 104% in assay [9], 66% in [8] and 17% in assay [10].

Turning to `CC(C)n1cnc2/c(=N/c3cccc(Cl)c3)nc(NCCO)[nH]c21`, the residual activity in assay [1] worked out at 33%; in assay [2], 79%; in assay [3], 85%; in [4], 72%; in [5], 31%; in assay [6], 114%. Further, the residual activity in [7] is 98%; in assay [9] it was 102%; in assay [8], 85%; in assay [10], 83%.

As to `c1ccc(-c2n[nH]cc2-c2ccnc3ccccc23)nc1`, the residual activity in assay [1] is 66%; in assay [2], 6%; in assay [3], 0%; in assay [4], 99%; in assay [5], 82%; in assay [10] it was 108%.

`COc1cc2ncnc(Nc3ccc(O)c(Br)c3)c2cc1OC`: the residual activity came to 15% in assay [1]; 79% in assay [2]; 71% in [3]; 87% in [4]; 81% in assay [5]; 97% in [6]. Besides, the residual activity in [7] was determined as 72%; in [9], 97%; in assay [8] it was 82%; in assay [10], 114%.

As for `Cc1cc(Nc2nc(-c3ccccc3)nc3ccccc23)n[nH]1`, the residual activity in assay [1] amounted to 0%; in [2] it was 96%; in assay [3], 78%; in assay [4], 20%; in [5], 1%; in assay [6] it was 102%. Further, the residual activity in assay [7] came out at 72%; in [9] it was 78%; in assay [8], 51%; in [10] it was 16%.

Consider `CC[n+]1c(/C=C/N(C)c2ccccc2)n(-c2ccccc2)c2ccc(-c3nc4ccccc4s3)cc21`, for which the residual activity in [1] came to 68%; in assay [2] it was 80%; in [3], 102%; in assay [4], 97%; in [5], 86%; in [6] it was 92%. For the same compound, the residual activity is 93% in assay [7], 105% in assay [9], 102% in assay [8] and 107% in assay [10].

For `COc1cc2ncc(-c3ccccc3)nc2cc1OC`, the residual activity in assay [1] is 76%; in [9] it was 95%; in [8], 95%.

Take `COc1cc2ncnc(Nc3ccc(NC(=O)c4ccccc4)cc3)c2cc1OC`: the residual activity came out at 75% in assay [1]; 98% in assay [2]; 103% in assay [5]; 102% in assay [6]; 96% in [7]; 109% in assay [9]. Moreover, the residual activity in [8] came out at 106%.
